Assay outcomes (PubChem BioAssay)
SMN2 splice enh: enhancers of SMN2 splice variant expression; HEK293 SMN2-luciferase splicing reporter, luminescence, 30-36 h; Potency, µM (titrated, usually from 46.1 µM), inactives show top-dose activity change, positive = activation, most hits filed as activators; actives 2.8% (n = 210,000); AID 1458; also: % of control where 0% means no effect; nearly all actives have a fitted effect of over 55% in size
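HEK293 cells carry an SMN2 minigene-luciferase reporter in which exon 7 inclusion puts luciferase in frame. Cells were seeded at 2000 cells/well, attached for 10-12 hours, then exposed to compounds for 30-36 hours at 37C before ONE-Glo luminescence.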
FLuc counter: counter-screen for miR-21 project: firefly luciferase inhibitors or activators. AID 588342. Potency, µM (titrated, usually from 57.5 µM), for the others: at the top dose activity change, negative = inhibition, hits mostly inhibitors. P08659. purified FLuc, Km substrates, luminescence inhibition. actives 6.9% (n = 360,000);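 also: plate controls were vehicle for no effect and reference inhibitor for full effect; nearly all actives have a fitted effect of over 55% in size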
Target sequence (P08659 whole entry, looked up): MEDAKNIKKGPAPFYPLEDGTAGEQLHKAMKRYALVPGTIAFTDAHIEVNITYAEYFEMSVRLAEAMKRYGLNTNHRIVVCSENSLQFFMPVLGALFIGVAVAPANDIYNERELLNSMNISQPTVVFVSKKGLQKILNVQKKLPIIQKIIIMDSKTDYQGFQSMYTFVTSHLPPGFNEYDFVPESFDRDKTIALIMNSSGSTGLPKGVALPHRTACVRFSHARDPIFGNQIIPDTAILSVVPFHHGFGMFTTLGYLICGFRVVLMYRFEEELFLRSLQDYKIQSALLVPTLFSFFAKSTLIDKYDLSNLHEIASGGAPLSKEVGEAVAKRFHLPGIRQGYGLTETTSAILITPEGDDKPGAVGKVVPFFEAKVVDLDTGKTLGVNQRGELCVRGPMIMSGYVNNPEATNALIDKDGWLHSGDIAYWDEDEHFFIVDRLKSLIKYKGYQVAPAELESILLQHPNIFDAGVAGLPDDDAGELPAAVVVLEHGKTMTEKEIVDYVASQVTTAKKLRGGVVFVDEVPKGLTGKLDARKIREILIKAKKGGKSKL
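Biochemical qHTS of compounds, final roughly 60 µM downward over six points, against 10 nM purified firefly luciferase using Km concentrations of substrates (10 uM D-luciferin, 10 uM ATP) in Tris acetate pH 7.5 buffer; luminescence output.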
ELG1 genotox: inducers of genotoxicity in HEK293T ELG1-luciferase cells. HEK293T ELG1-luciferase reporter, luminescence, 16 h. actives 1.3% (n = 330,000). Potency, µM (doses to about 46 µM), without a hit: at the highest dose activity change, positive = activation, most hits filed as activators; also: % of control where 0% means no effect; nearly all actives have a fitted effect of over 60% in size
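16 hr compound incubation (37 °C, 5% CO2) of HEK293T cells carrying luciferase-tagged ELG1; luciferase then measured by ONE-Glo luminescence after 30 min at RT.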
Luc counter: counter-screen: inhibitors of Kinase-Glo firefly luciferase | Q27757 | Kinase-Glo luciferase, ATP luminescence, 8 min | Potency, µM (highest dose often 38.3 µM), for the others: top-dose activity change, negative = inhibition, usual class: inhibitors | actives 0.28% (n = 200,000); also: % is scaled to controls: 0 for no effect and ±100 for the full control effect; nearly all actives have a fitted effect of over 60% in size
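Substrate mix (final 50 mM imidazole pH 7.2, 50 mM KCl, 7 mM MgCl2, 10 uM ATP, 0.01% Tween 20, 0.05% BSA) plus pin-tool compound, then Kinase-Glo detection mix; 8 min ambient, luminescence read.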
Rab9 promoter act: activates the Rab9 promoter; Potency, µM (doses to about 9.22 µM), for the others: at the top dose activation, negative = inhibition, usual class: activators; actives 2.8% (n = 320,000); Huh7 Rab9 promoter-luciferase reporter, luminescence, 24 h; also: % of control where 0% means no effect; nearly all actives have a fitted effect of over 60% in size
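Cell-based reporter: Huh7 stable for Rab9 promoter-driven luciferase, plated in reduced-serum medium with 10% FBS at 1500 cells/well, compound-treated 24 h at 37 °C, luminescence read after 10 min reagent.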
NPC1 promoter act: NPC1 promoter activation | actives 2.4% (n = 320,000) | AID 485313 | Huh7 NPC1 promoter luciferase reporter, 24 h | Potency, µM (highest dose often 9.22 µM), for the others: at the top dose activation, hits mostly activators; also: % of control where 0% means no effect; nearly all actives have a fitted effect of over 60% in size
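Luminescence read-out of NPC1 promoter-driven luciferase in stably transfected Huh7 cells; compounds delivered in DMSO and left 24 h at 37C, 5% CO2, qHTS titration format.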
The depositor's hits bear a star; ? = inconclusive; · = not tested or not shown; [ ] = remark or other dose. An excerpt weighted towards active compounds, which were near 7.4% of everything screened. Calls follow the shape of the dose curve; as a rule, active = well fitted curve in the direction sought with a large enough effect; inconclusive = small, poorly fitted or top-dose-only effect, or another doubt; inactive = no such curve, though single readings can be large; an effect the other way counts as inactive or inconclusive. Potency is read from the fitted curve at half-maximal effect.

SMILES	SMN2 splice enh	FLuc counter	ELG1 genotox	Luc counter	Rab9 promoter act	NPC1 promoter act
COc1ccc(NCc2nc3ccccc3n2CCOc2ccccc2C)cc1	-26%	?	·	·	·	·
O=C(N/N=C/c1cc2c(cc1Br)OCO2)c1ccccn1	·	2.7µM*	?	·	1.3µM*	2.5µM*
COc1cccc(-c2noc(-c3ccc4c(c3)OCO4)n2)c1	·	0.54µM*	1.8µM*	·	0.56µM*	2.5µM*
O=C(Nc1ccc(F)cc1)NC1CCCCC1	3%	?	?	-11%	?	?
O=C(N/N=C/c1c[nH]c2ccccc12)c1cc(Cl)ccc1O	·	17µM*	7%	·	14%	21%
COC(=O)c1sc(NC(=S)NC(=O)c2cccc(Br)c2)nc1C	·	13µM*	14%	·	3%	-4%
COc1cc(/C=C2\SC(c3ccc(C)cc3)=NC2=O)ccc1O	20%	2.7µM*	?	2%	-10%	-2%
COc1ccccc1NC(=O)C(Cc1ccccc1)NS(=O)(=O)c1cccc2nsnc12 (configuration not stated)	-10%	-12%	·	·	·	·
Cc1ccc(C(=O)Nc2cccc(NC(=O)c3ccc(C)o3)n2)o1	·	15µM*	0%	·	8%	-5%
CC(C)n1c(SCC(=O)Nc2ccc(N3CCOCC3)cc2)nnc1-c1ccco1	·	?	-4%	·	0%	7%
O=C(Nc1ccc2ccccc2c1)c1ccc(Cl)cc1Cl	·	0.34µM*	2.1µM*	·	0.4µM*	0.22µM*
CC(C)(C)c1ccc(C2=NC(=O)C(CC(=O)O)S2)cc1 (configuration not stated)	·	1.7µM*	0%	·	17%	12%
Cc1ccc(Cn2c(C)c(CNCCCc3ccccc3)c(C(=O)O)c2C)cc1	0%	-1%	·	·	·	·
CC(C)C[C@H](N)CSSC[C@@H](N)CC(C)C	?	·	·	-1%	·	·
O=c1c2ccccc2oc2ccc(NCCCn3ccnc3)cc12	·	1.7µM*	?	·	1.1µM*	1.4µM*
COc1ccc(Cl)cc1C(=O)Nc1ccncc1	·	-19%	-4%	·	7%	-5%
COc1ccccc1CCNC(=O)Cc1c(C)c2c(cc(C)c3c(C)coc32)oc1=O	-2%	-7%	·	·	·	·
O=C(Oc1cccc(F)c1)c1ccc2c(=O)n3c(nc2c1)CCC3	·	15µM*	3%	·	-4%	-1%
COc1ccccc1NC(=O)Nc1ccccc1C(N)=O	-1%	-18%	3%	-3%	1%	5%
O=C(CSc1cn(CC(=O)N2CCCCCC2)c2ccccc12)Nc1ccccc1F	·	-16%	·	·	·	·
C[N+](C)(C)CC(=O)N/N=C\c1ccncc1	-6%[9.22 µM]	·	·	-1%[7.66 µM]	·	·
COC(=O)c1sccc1NC(=O)Nc1ccc(Cl)c(Cl)c1	13µM*	?	18%	-23%	-3%	-2%
O=C1OCc2cc(-n3cccc3)ccc21	-3%	-4%	11%	2%	2%	-1%
CC(=O)c1cnc2cc(-c3ccccc3)nn2c1C	16µM*	2.4µM*	2.2µM*	-3%	1.4µM*	2.5µM*
O=C(O)c1cc(N2N=C(C(F)(F)F)/C(=C/C=C/c3ccco3)C2=O)ccc1Cl	·	24µM*	-2%	?	-3%	-4%
SMILES	SMN2 splice enh	FLuc counter	ELG1 genotox	Luc counter	Rab9 promoter act	NPC1 promoter act
CCc1cccc(NC(=O)Cn2c(=O)n3nc(-c4cccc(F)c4)nc3c3ccccc32)c1	·	0%	·	·	·	·
O=C(Nc1ccc(Br)cc1)c1cc(-c2ccc3c(c2)OCO3)on1	·	-2%	4%	·	-11%	-9%
CCOc1ccc(CCNC(=O)c2cn(C)c3ccc(S(=O)(=O)N4CCCCCC4)cc3c2=O)cc1OCC	3%	-9%	·	·	·	·
CC(C)NC(=O)c1cc2c(=O)n3ccccc3nc2s1	·	-1%	-1%	·	0%	2%
O/N=C/c1ccc2ccccc2n1	·	?	?	·	2.8µM*	?
Cn1ncc(Br)c1C(=O)N/N=C/c1cccc(OC2CSC2)c1	-10%	-13%	2%	-6%	-13%	-6%
Cc1cc(Nc2ccccc2)n(-c2ccc(C(=O)O)cc2)n1	-1%	-14%	2%	4%	-2%	-4%
COCCn1c(C)cc(/C=N/NC(=O)c2cccnc2)c1C	19%	?	12%	-1%	28%	17%
COc1ccccc1NC(=O)C(=O)NNC(=O)COc1ccc2ccccc2c1	·	-3%	-2%	·	-5%	-1%
O=C(Nc1ccc(Cl)c(Cl)c1)N1CCCCCC1	·	6µM*	?	·	2.5µM*	2.8µM*
Cc1cn(-c2ccccc2)c(C)c1/C=N\Nc1nc(N2CCOCC2)nc(N2CCOCC2)n1	0%	19µM*	-5%	0%	8%	-2%
Cc1cc2nn(-c3ccc(Cl)cc3)nc2cc1N	·	0.34µM*	?	·	22%	?
CCOc1ccc(C(=O)/C=C/c2cn(CN3CCN(C)CC3)c3ccccc23)cc1	17%	17µM*	7%	3%	18%	16%
COCCNC(=O)c1cc(-c2ccccc2OC)on1	36%	21µM*	?	2%	?	9%
CCc1ccc(NC(=O)CSc2ccc(-c3ccccn3)nn2)cc1	·	-18%	?	·	26%	14%
Cc1ccc2oc(-c3ccco3)nc2c1	18%	4.8µM*	?	-15%	?	?
Cc1oc(-c2ccccc2)nc1CNS(=O)(=O)c1ccc(Cl)cc1	·	-14%	·	·	·	·
O=C(O)c1cccc(NC(=S)NC(=O)c2cccc(OCc3ccccc3)c2)c1	·	19µM*	9%	·	?	25%
O=C(Nc1ccc2nsnc2c1)N1CCCCCC1	-9%	17µM*	?	-5%	?	21%
O=C(NCc1noc2ccccc12)N1CCN(c2ccccc2)CC1	·	-1%	·	·	·	·
CC1(C)CCC(=O)N2CC[C@H]3C[C@H](OC(=O)Nc4ccc5c(c4)OCO5)C[C@@H]1[C@H]32	·	15µM*	-5%	·	?	4µM*
COc1ccc(C(=O)NCCCc2ccccc2)cc1OC	·	-9%	2%	·	0%	4%
CCOc1ccc(N2CC(NC(=O)c3ccc(Cl)cc3)CC2=O)cc1 (configuration not stated)	·	4%	·	·	·	·
